CYP2C19 act – human CYP2C19 activators, primary screen, biochemical, luminescence | Cytochrome P450 2C19 (Homo sapiens), P33261 | activation factor at 5 µM | recombinant CYP2C19, luciferin-H EGE luminescence; active compounds read high; 0 = fully inhibited enzyme, 1 = untreated enzyme | 96,000 tested, under 10 active;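 active means activation factor of at least 2 at 5 µM in the primary screen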
Target sequence (P33261 whole entry, looked up): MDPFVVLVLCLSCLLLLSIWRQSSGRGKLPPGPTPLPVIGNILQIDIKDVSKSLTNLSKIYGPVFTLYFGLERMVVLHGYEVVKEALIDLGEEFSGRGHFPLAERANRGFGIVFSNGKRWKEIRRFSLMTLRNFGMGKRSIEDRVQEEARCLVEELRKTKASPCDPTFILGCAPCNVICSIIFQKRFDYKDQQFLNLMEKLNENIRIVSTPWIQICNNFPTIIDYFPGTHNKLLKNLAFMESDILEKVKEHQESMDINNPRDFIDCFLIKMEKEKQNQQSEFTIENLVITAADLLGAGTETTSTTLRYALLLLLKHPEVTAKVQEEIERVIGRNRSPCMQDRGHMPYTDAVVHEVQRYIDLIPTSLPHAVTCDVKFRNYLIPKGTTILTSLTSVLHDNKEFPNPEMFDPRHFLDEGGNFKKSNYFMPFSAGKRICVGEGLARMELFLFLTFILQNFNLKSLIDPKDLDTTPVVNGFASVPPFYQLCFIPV
Cav32 inh – Cav3.2 calcium influx blockers – cell-based, Fluo-4 calcium fluorescence, FDSS, MLSMR library, primary screen | Voltage-dependent T-type calcium channel subunit alpha-1H (Homo sapiens), O95180 | Cav3.2-expressing cells; active compounds read low | B-score at 10 µM | actives 4% (n = 100,000) | AID 449739, 2010;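 active means single-dose well whose peak fluorescence ratio is a statistical outlier from its plate by either plate-standardised score or position-corrected B-score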
CYP2C9 inh – blockers of cytochrome P450 2C9 activity – biochemical, luminescence, ADME assay, primary screen | CYP2C9 Supersomes, luciferin-H conversion | inhibition, % at 5 µM | actives 20% (n = 96,000) | AID 777, 2007;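 active means blocking of liver enzyme CYP2C9 beyond about 50% at 5 µM, limit read from the data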
CYP2C19 inhib – blockers of cytochrome P450 2C19 activity – biochemical, luminescence, ADME assay, primary screen. actives 21% (n = 96,000). P33261. CYP2C19 Supersomes, luciferin-H EGE luminescence, 30 min. inhibition, % at 5 µM. AID 778, 2007;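 active means CYP2C19 inhibition above a set limit at 5 µM in the primary screen, cut at about 50% in these data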
CYP2C9 act – human CYP2C9 activators, primary screen, biochemical, luminescence; recombinant CYP2C9, luciferin-H conversion; active compounds read high; factor 1 = untreated enzyme, 0 = blocked; AID 1024, 2008; Cytochrome P450 2C9 (Homo sapiens), P11712; actives 1.4% (n = 96,000); activation factor at 5 µM;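 active means activation factor of 2 or more for CYP2C9 at a 5 µM dose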
Large screens that a line does not name were inactive. Rows were chosen to be rich in hits. Some 27% of all compounds tested hit in one or more screens of this group.

CCN(CC)c1ncnc2sc(C(=O)N3CCN(c4ccc(OC)cc4)CC3)c(C)c12	none (no result: Cav32 inh)
Cc1ccccc1N(Cc1ccccc1F)S(C)(=O)=O	CYP2C9 inh 70.1, CYP2C19 inhib 94.6
CCOC(=O)Cn1cnc2c(C#N)c3n(c2c1=O)CCCCC3	none
CC(C)COC(=O)Nc1ccc(C(=O)O)cc1	none
CCOC(=O)c1ccccc1NC(=O)Cn1cnc2c(oc3ccccc32)c1=O	none
Cc1nc2c(C(=O)N3CCCCC3)cnn2c(C)c1Cc1ccccc1F	CYP2C19 inhib 79
CCN(CC)C(=O)CSC1=C(C#N)C(c2cccs2)C=C(C)N1 (stereo not drawn)	CYP2C19 inhib 60
CCC(C)NS(=O)(=O)c1ccc(OC)c(Cl)c1Cl (stereo not drawn)	CYP2C19 inhib 69.6
CC1CCCCN1C(=O)CSCC(=O)Nc1nc(-c2cccs2)cs1 (stereo not drawn)	Cav32 inh -4.93 (no result: CYP2C19 act, CYP2C9 inh, CYP2C19 inhib, CYP2C9 act)
COc1cccc(CN2CCCN(S(=O)(=O)c3ccc(Br)cc3)CC2)c1	CYP2C19 inhib 79
Cc1cc(OC2CCCCC2)nc(-c2ccccc2O)n1	none
CCC(C)NC(=O)Cn1nc([N+](=O)[O-])c(Cl)c1C (stereo not drawn)	none
O=C(C1CCN(S(=O)(=O)c2cccc3cccnc23)CC1)N1CCN(c2ccccc2)CC1	none
CCN(CC)N=Nc1[nH]nc2nc(C)cc(C)c12	none
Clc1cccc(Cl)c1Cn1c(-c2cccnc2Cl)nc2ccccc21	none
O=C(NCc1cccc(Cl)c1)c1ccc2c(c1)OCO2	CYP2C19 inhib 50
Cc1ccc(CNC(=O)C2CC(c3cccc(F)c3)=NO2)cc1 (stereo not drawn)	none (no result: CYP2C19 act, CYP2C9 inh, CYP2C19 inhib, CYP2C9 act)
O=C(CSc1nc2ccccc2n1CCc1ccccc1)NC1CCS(=O)(=O)C1 (stereo not drawn)	CYP2C9 inh 99, CYP2C19 inhib 96
N#Cc1ccc(-c2ccc(OCC(O)Cn3nnc4ccccc43)cc2)cc1 (stereo not drawn)	none (no result: CYP2C19 act, CYP2C9 inh, CYP2C19 inhib, CYP2C9 act)
O=C(COC(=O)C1CCC1)NCc1ccccc1Cl	CYP2C19 inhib 87.9
CCOC(=O)C(C(C)=O)C(c1ccc(OCCC(C)C)cc1)C(C(C)=O)C(=O)OCC (stereo not drawn)	none (no result: CYP2C19 act, CYP2C9 inh, CYP2C19 inhib, CYP2C9 act)
O=C(c1ccco1)N1CCN(S(=O)(=O)c2cccc3nsnc23)CC1	CYP2C19 inhib 75
O=C(O)c1ccccc1NS(=O)(=O)c1ccccc1C(F)(F)F	CYP2C9 inh 66.4
O=C(Nc1cccn(Cc2c(Cl)cccc2Cl)c1=O)c1c(Cl)cccc1Cl	Cav32 inh -6.5
CCc1cccc(NC(=O)CSC2=NS(=O)(=O)c3ccccc32)c1	Cav32 inh -5.4
CCC1CCCCN1S(=O)(=O)c1ccc(C(=O)Nc2nnc(-c3ccccc3Cl)o2)cc1 (stereo not drawn)	Cav32 inh -7.9 (no result: CYP2C19 act, CYP2C9 inh, CYP2C19 inhib, CYP2C9 act)
CN(CCC(=O)Nc1ccc2c(c1)OCO2)Cc1ccccc1	CYP2C9 inh 52
CC(=O)c1oc2ccccc2c1N	none
COc1ccc(S(=O)(=O)N2CCCC(C(=O)Nc3cccnc3)C2)cc1Cl (stereo not drawn)	none (no result: CYP2C19 act, CYP2C9 inh, CYP2C19 inhib, CYP2C9 act)
O=C(NCc1ccco1)C(c1ccco1)N(C(=O)Cn1nnc2ccccc21)c1ccc2c(c1)CCC2 (stereo not drawn)	Cav32 inh -4.3 (no result: CYP2C19 act, CYP2C9 inh, CYP2C19 inhib, CYP2C9 act)
COc1ccc(/C=N\NC(=O)C2C(=O)NCC2c2ccccc2)cc1O (stereo not drawn)	none
COc1ccc(C(=O)CSc2nnc(C(CO)NC(=O)c3ccc(OC)cc3)n2C)cc1 (stereo not drawn)	CYP2C9 inh 71
Cn1c(-c2ccc(C=O)s2)nc2c3ccccc3c3ccccc3c21	Cav32 inh -5.53
Cc1cc(N2CCN(c3ccc(F)cc3)CC2)nc2cc(O)ccc12	CYP2C9 act 3.2
O=C(NCc1ccc(F)cc1)c1noc2c1CCCC2	none
Cc1ccc(C(C(=O)NC2CCCCC2)N(Cc2cccnc2)C(=O)C2COc3ccccc3O2)o1 (stereo not drawn)	none
C/C=C/c1ccc(OCCCN2C(=O)NC(C)(C)C2=O)c(OC)c1	none
COc1ccc(/C=N/n2c(C)cc(C)c(C(N)=O)c2=O)cc1	none
CC(=O)c1cccc(NC(=O)c2csc(-n3nc(C)cc3C(F)(F)F)n2)c1	CYP2C9 inh 56, CYP2C19 inhib 51
CCn1ncc(/C=N/N=C2\CCC3C4CCc5cc(O)ccc5C4CCC23C)c1C (stereo not drawn)	CYP2C9 inh 80
Cc1cc2ccccc2c(=O)n1CC(=O)NCC(=O)N(C)C1CCCCC1	none
CCOC(=O)c1sc(N/N=C/c2cccc(C)c2)nc1C	none
